# Data: PubChem BioAssay
# Activity calls are given as the source filed them. Unless noted, how the calls were made is not given here.
# Tests used:
# [1] = A549 cell viability effects, profiling panel, calcein-AM fluorescence, 48 h, basal (AID 1162); conditions: higher = more signal; further: test concentration not given here
# [2] = adipocyte viability effects, profiling panel, cell-based, 3T3-L1 adipocytes, calcein-AM fluorescence, 48 h, basal (AID 1163); conditions: 3T3-L1 adipocytes viability, higher = more signal; further: test concentration not given here
# [3] = HepG2 cell viability effects, profiling panel, calcein-AM fluorescence, 48 h, basal (AID 1164); conditions: higher = more signal; further: test concentration not given here
# [4] = MM1S cell viability effects, profiling panel, calcein-AM fluorescence, 48 h, basal (AID 1165); conditions: higher = more signal;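 further: viability of MM1S multiple myeloma cells under basal unstimulated conditions; test concentration not given here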
# [5] = basal RPMI8226 viability, no added stimulus, profiling panel, cell-based, calcein-AM fluorescence, 48 h, PK04 Diversity Set (AID 1166); conditions: RPMI8226 myeloma viability, higher = more signal;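 further: cells grown under basal conditions without added stimulus; test concentration not given here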
# [6] = basal HepG2 mitochondrial membrane potential changes, profiling panel, cell-based, JC-1 fluorescence, 24 h, 100 nL compound (AID 1167); conditions: higher = more signal; further: test concentration not given here
# [7] = basal 3T3-L1 adipocyte mitochondrial potential changes, profiling panel, cell-based, JC-1 fluorescence, 3T3-L1 adipocytes, 24 h, 100 nL compound (AID 1168); conditions: JC-1 mitochondrial fluorescence, higher = more signal, called active from +8 up or from −8 down; further: test concentration not given here
# [8] = basal RPMI8226 mitochondrial membrane potential changes, profiling panel, cell-based, JC-1 fluorescence, 24 h, 100 nL compound (AID 1169); conditions: RPMI8226 myeloma, JC-1 mitochondrial potential fluorescence, higher = more signal; further: test concentration not given here
# [9] = basal MM1S mitochondrial membrane potential changes, profiling panel, cell-based, JC-1 fluorescence, 24 h, 100 nL compound (AID 1170); conditions: higher = more signal; further: test concentration not given here
# [10] = A549 lung cancer cell viability effects, profiling panel, resazurin fluorescence, 24 h, PK04 Diversity Set (AID 1171); conditions: higher = more signal, called active from +8 up or from −8 down; further: test concentration not given here
# [11] = HepG2 liver cancer cell viability effects, profiling panel, resazurin fluorescence, 24 h, PK04 Diversity Set (AID 1172); conditions: higher = more signal; further: test concentration not given here
# [12] = basal S. cerevisiae growth modulation, no modifier, primary screen, OD600, strain BY4716, 24 h, basal condition (AID 1173); conditions: OD600, 24 h, higher = more signal, called active from +8 up or from −8 down
# [13] = MM1S myeloma cell viability, profiling panel, resazurin fluorescence, basal, 24 h, PK04 Diversity Set (AID 1174); conditions: higher = more signal, called active from +8 up or from −8 down;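 further: MM1S multiple myeloma cell line; test concentration not given here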
# [14] = target: Dihydroorotate dehydrogenase (quinone), mitochondrial (Plasmodium falciparum (isolate 3D7)) (UniProt Q08210); assay: PfDHODH enzyme inhibitors, primary screen, biochemical, C-terminal His tag, absorbance 600 nm (AID 1175); conditions: DCIP absorbance 600 nm, higher = more signal, called active from +8 up or from −8 down;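 further: recombinant parasite enzyme with a five histidine tag at its C terminus; test concentration not given here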
# Dihydroorotate dehydrogenase (quinone), mitochondrial (Plasmodium falciparum (isolate 3D7)), sequence (Q08210 whole entry, looked up): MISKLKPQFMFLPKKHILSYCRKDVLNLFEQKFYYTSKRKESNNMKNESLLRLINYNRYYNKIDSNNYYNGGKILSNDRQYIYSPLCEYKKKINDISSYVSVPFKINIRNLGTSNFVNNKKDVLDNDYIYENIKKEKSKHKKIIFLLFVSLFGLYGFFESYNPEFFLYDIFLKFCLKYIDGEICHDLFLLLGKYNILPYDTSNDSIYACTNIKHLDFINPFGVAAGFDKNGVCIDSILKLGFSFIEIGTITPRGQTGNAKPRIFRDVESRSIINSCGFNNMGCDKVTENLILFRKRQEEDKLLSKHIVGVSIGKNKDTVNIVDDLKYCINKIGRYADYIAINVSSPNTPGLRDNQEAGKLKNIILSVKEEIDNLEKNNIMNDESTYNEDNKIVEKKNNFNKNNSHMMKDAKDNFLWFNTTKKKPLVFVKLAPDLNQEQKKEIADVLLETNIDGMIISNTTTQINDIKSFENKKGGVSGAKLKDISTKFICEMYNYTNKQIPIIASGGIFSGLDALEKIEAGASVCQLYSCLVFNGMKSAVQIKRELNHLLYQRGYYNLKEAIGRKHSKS
# [15] = P. aeruginosa biofilm formation inhibitors, primary screen, strain PAO1, LB-PBS medium, absorbance 600 nm (AID 1176); further: test concentration not given here; conditions: P. aeruginosa PAO1 growth/biofilm, A600, 12 h; higher = more signal
# [16] = S. cerevisiae RM11-1a growth modifiers, primary screen, strain RM11-1a, OD600, basal, 24 h (AID 1177); conditions: OD600, 24 h, higher = more signal, called active from +8 up or from −8 down;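 further: cultures grown under basal conditions with no added stressor; test concentration not given here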
# [17] = E. coli acrAB mutant growth effects, primary screen, E. coli filamentation inducers, strain DRC39, OD650, 24 h (AID 1178); conditions: higher = more signal, called active from +8 up or from −8 down;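 further: growth measured as culture turbidity by optical density at 650 nm; test concentration not given here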
# [18] = E. coli acrAB mutant growth effects, primary screen, E. coli filamentation inducers, strain DRC39, OD650, 48 h (AID 1179);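 further: screen aims at cell division blockers that make cells filament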; conditions: E. coli DRC39 delta-acrAB growth, higher = more signal, called active from +8 up or from −8 down
# [19] = RPMI8226 myeloma cell viability, profiling panel, resazurin fluorescence, basal, 24 h, PK04 Diversity Set (AID 1180); conditions: higher = more signal;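 further: RPMI8826 multiple myeloma cell line at 5000 cells per well; test concentration not given here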
# [20] = target: E3 ubiquitin-protein ligase XIAP (Homo sapiens) (UniProt P98170); assay: XIAP binders, primary screen, biophysical, small-molecule microarray, fluorescence 635 nm (AID 1181); conditions: small-molecule microarray binding, higher = more signal;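 further: score merges 667 nm emission and signal to noise over triplicate slides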
# E3 ubiquitin-protein ligase XIAP (Homo sapiens), sequence (P98170 whole entry, looked up): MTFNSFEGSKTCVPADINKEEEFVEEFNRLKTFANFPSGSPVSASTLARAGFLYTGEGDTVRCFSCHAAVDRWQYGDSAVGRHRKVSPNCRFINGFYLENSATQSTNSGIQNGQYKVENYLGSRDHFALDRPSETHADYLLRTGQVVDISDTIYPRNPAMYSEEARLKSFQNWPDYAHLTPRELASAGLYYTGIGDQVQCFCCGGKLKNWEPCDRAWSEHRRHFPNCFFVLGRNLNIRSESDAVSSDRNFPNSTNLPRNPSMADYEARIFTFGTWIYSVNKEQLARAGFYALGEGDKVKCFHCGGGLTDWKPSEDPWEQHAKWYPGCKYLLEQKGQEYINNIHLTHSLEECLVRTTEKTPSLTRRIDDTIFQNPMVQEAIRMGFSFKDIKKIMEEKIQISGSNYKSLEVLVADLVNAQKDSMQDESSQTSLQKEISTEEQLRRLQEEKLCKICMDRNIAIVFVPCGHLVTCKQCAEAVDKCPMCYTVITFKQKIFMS
SMILES,z-score [1],z-score [2],z-score [3],z-score [4],z-score [5],z-score [6],z-score [7],z-score [8],z-score [9],z-score [10],z-score [11],z-score [12],z-score [13],composite z-score [14],z-score [15],z-score [16],z-score [17],z-score [18],z-score [19],composite z-score [20]
CO[C@@H]1COC(=O)[C@@H]2CCCN2C(=O)[C@@H](C)COC(=O)CC=C[C@H]1C,-1.06,-0.11,-0.321,0.0099,-0.748,-0.2,-1.49 (inactive),-0.0504,-0.684,0.948 (inactive),1.09,0.755 (inactive),0.468 (inactive),-0.385 (inactive),-0.749 (inactive),0.0994 (inactive),0.207 (inactive),-0.179 (inactive),0.189,-0.273
O=C1[C@H]2[C@H]3[C@H](O)[C@H](O)CC(=NOCc4ccccc4)[C@@H]3CC[C@H]2C(=O)N1C[C@@H]1CCCO1,-0.0287,-0.444,-0.581,0.229,-0.812,-1.01,0.577 (inactive),-0.944,-0.28,0.232 (inactive),0.0577,-0.321 (inactive),0.161 (inactive),-0.0256 (inactive),0.611 (inactive),-0.447 (inactive),-0.242 (inactive),0.403 (inactive),0.278,-0.211
C[C@@H]1CC[C@H]2C(=O)O[C@@H](Cc3ccccc3)CN2[C@H]1c1ccc(Br)cc1,0.442,0.185,0.828,-0.591,-0.323,-0.225,0.276 (inactive),0.231,0.697,0.539 (inactive),0.603,-1.06 (inactive),0.656 (inactive),0.245 (inactive),-0.491 (inactive),0.37 (inactive),-0.402 (inactive),-0.161 (inactive),0.0066,0.0871
CO[C@@H]1COC(=O)[C@@H](C)COC(=O)[C@@H](C)NC(=O)CC=C[C@@H]1C,-0.448,1.25,-1.45,-0.539,-1.86,0.2,-0.189 (inactive),0.0701,-1.48,0.512 (inactive),-0.373,-0.792 (inactive),1.2 (inactive),-4.92 (inactive),-0.136 (inactive),-1.99 (inactive),-0.98 (inactive),-1.13 (inactive),0.635,-0.271
C[C@@H]1CC[C@H]2C(=O)O[C@@H](COc3ccc(C(C)(C)C)cc3)CN2[C@@H]1c1ccc(Br)cc1,0.373,1.03,0.843,-2.33,-0.391,-1.05,-0.391 (inactive),-0.509,0.291,1.99 (inactive),0.937,-0.752 (inactive),0.23 (inactive),-0.184 (inactive),-0.291 (inactive),-0.176 (inactive),0.095 (inactive),0.408 (inactive),1.06,0.072
CCOC(=O)NN=C1C[C@@H](O)[C@@H](O)[C@@H]2[C@@H]3C(=O)N(c4ccc(F)cc4F)C(=O)[C@@H]3CC[C@@H]12,0.187,-0.384,-1.12,0.218,0.617,0.333,0.076 (inactive),0.285,-0.326,0.485 (inactive),1.06,0.559 (inactive),0.514 (inactive),-0.0225 (inactive),0.118 (inactive),0.916 (inactive),0.239 (inactive),-0.559 (inactive),0.562,-0.0663
CCOC(=O)[C@H](CC(C)C)NC(=O)CCC1CC(OC(=O)NCCc2ccc(F)cc2)CC2(CCCC(COC(=O)NCCc3ccccc3OC)O2)O1 (stereo not given in full),0.239,-0.227,-0.204,-1.35,-1.41,0.481,0.293 (inactive),-0.106,-0.878,-0.311 (inactive),-0.285,-0.376 (inactive),0.311 (inactive),-0.991 (inactive),0.45 (inactive),0.354 (inactive),0.61 (inactive),0.376 (inactive),0.441,-0.0565
CCOC(=O)CCN1C(=O)[C@H]2[C@H]3[C@H](O)[C@H](O)CC(=NOCC(C)C)[C@H]3CC[C@H]2C1=O,0.0183,0.179,-0.268,0.324,-0.75,0.364,0.295 (inactive),-0.324,-1.03,-0.86 (inactive),-0.823,0.265 (inactive),-0.662 (inactive),-1.19 (inactive),0.246 (inactive),0.628 (inactive),0.692 (inactive),0.686 (inactive),-0.876,-0.22
